The whole screen tested about 69,000 compounds, of which about 8,600 (12%) showed an effect of 50% or more. This is one part of a sample in which strong results are shown more often than they occur.
The compounds below were run on Plasmodium berghei (assay: Screen against P. berghei liver stage (PbLuc), transformed with Luciferase, at 10uM). Settings: tested at 10 uM.
Type: functional, HepG2

Compound | INHIBITION [%]
Cc1cc(C(=O)N2CCn3cc(CN4CCCC4)nc3C2)no1 | 13.6
c1cc(CCN2CCN(c3ccc4nncn4n3)CC2)ccn1 | -33.7
CC(=O)NCc1nnc2n1CCN(c1ncnc3c1CCC3)CC2 | 56.1
COC(=O)c1cccc(CNC(=O)c2cc(C(C)C)n(C)n2)c1 | -55.1
CC(C)CN1C[C@H]2CCN(Cc3cccnc3)CC[C@H]2S1(=O)=O | 42.1
Cc1ncc(C(=O)NC2CCN(CCOc3ccc(Br)cc3)CC2)s1 | 88.6
CC(C)CS(=O)(=O)N1C[C@@H]2C[C@H](C(=O)Nc3cccnc3)[C@H](C1)O2 | -10.3
CC(=O)Nc1sccc1C(=O)C(C)(C)C | 77.7
CN1CCN(Cc2cn3c(n2)CN(Cc2cccc(F)c2)CC3)CC1 | 27.6
COc1cc(F)c(CN2CC[C@@](O)(C3CC3)[C@H](C)C2)cc1OC | -39.2
Cc1ncsc1CN1Cc2cn(C)nc2C(COCC2CC2)C1 (stereo not drawn) | 43.9
Cc1nc(CO[C@@H]2CN(Cc3cccs3)[C@@H]3COC[C@@H]32)cs1 | -33.3
Cc1noc(-c2ccc(N3CCC(C(=O)N4CCCC4)CC3)nc2)n1 | 76.7
Cc1nc([C@H]2C[C@@H]3CCN(Cc4scnc4C)C[C@H]3O2)no1 | 88
NC(=O)c1ccc(OCC(=O)N2CCCC(n3cccn3)C2)cc1 (stereo not drawn) | -25.9
OCc1cn([C@@H]2c3ccccc3C3(CCNCC3)[C@H]2O)nn1 | -76.9
Cc1ccc(-c2cc(C(=O)NC(C)C(=O)N3CCCCC3)on2)cc1 (stereo not drawn) | -40.3
CNC(=O)c1sc2ncccc2c1C1CCN(C(=O)CCOC)C1 (stereo not drawn) | -7.525
Cc1ccccc1NS(=O)(=O)c1cc2c(c(C(=O)O)c1)OCCO2 | 35.3
COC[C@H]1CNC(=O)[C@@H]2CCN(Cc3ccc(F)cc3)CC[C@H]12 | 34.4
CN(CC(O)C(F)(F)F)C(=O)Nc1cccc(C(F)F)c1 (stereo not drawn) | 40.7
COc1cc(CN(C)C(=O)Nc2cc(C)on2)ccc1SC | 40.1

Compound | INHIBITION [%]
c1ccc(CN2C[C@@H]3OCCN(c4ncccn4)[C@@H]3C2)nc1 | 38.1
CSc1ccc(CNC2CCN(CCc3ccncc3)CC2)cc1 | 16.1
Cc1csc(N2CCN(C(=O)C3(C#N)CCCC3)CC2)n1 | -9.75
O=c1ccc(-n2ccnc2)nn1CCNS(=O)(=O)c1ccc(F)c(Cl)c1 | -1.99
COCC1CC2(CCN(S(=O)(=O)C3CC3)CC2)CN1c1ncccn1 (stereo not drawn) | 19.5
Cc1cc(C)c(CNc2cnc3ccccc3n2)c(=O)[nH]1 | -1.35
CNC(=O)N1CCC2(CC1)CN(C(C)C)Cc1cc(F)ccc12 | 42.3
CN(C)c1nc2c(c(N(C)C)n1)CCN(C(=O)CN1CCC(O)CC1)C2 | 56.1
Cc1nc(C)c(C(=O)N2CCc3nc4sc(C)cc4c(=O)n3CC2)o1 | -12.9
O=C(c1ccc2[nH]nnc2c1)N1CCC(Nc2cccnn2)CC1 | 33.3
CC(=O)N(Cc1noc(C)n1)C1CCN(Cc2cccc(C#N)c2)C1 (stereo not drawn) | -18
Cc1[nH]nc(-c2ccc(F)cc2)c1CC(=O)NCC1CCOCC1 | 9.55
COCCN1C(=O)CC[C@@H]2[C@@H]1CCN2S(=O)(=O)C1CC1 | 43.9
CN(C)C(=O)CCC1CCCN(Cc2ccc(-c3cccnc3)cc2)C1 (stereo not drawn) | 29.8
CN1CCN(C2COC3(CCN(Cc4ccc(F)cc4)CC3)C2)CC1 (stereo not drawn) | 54.4
CCN(Cc1ccc2c(c1)OCO2)C(=O)c1cccnc1O | -35.5
CC(C)N1CC(C(=O)NCc2cccnc2-n2cccn2)CC1=O (stereo not drawn) | 6.2475
CCOc1ccc(CN2CCOCC2c2[nH]ncc2C)cc1CO (stereo not drawn) | 29.65
CCc1csc(C2CCCN(C(=O)c3ccncc3)C2)n1 (stereo not drawn) | 6.1
CNc1cc(C2CCCN2C(=O)c2ccc(=O)[nH]n2)ccn1 (stereo not drawn) | -7.66
CN(Cc1n[nH]c2c1CCCCC2)C(=O)c1cc(-c2cccn2C)n[nH]1 | -89.3
CCOCC1CN(C(=O)c2ccnnc2)Cc2cnn(CC)c21 (stereo not drawn) | 5.44

Compound | INHIBITION [%]
Cc1nnc(C(C)N2CCN(Cc3ccc(C(F)(F)F)cc3)CC2)o1 (stereo not drawn) | -43.5
CO[C@H]1CN(S(=O)(=O)c2ccc(C)cc2)C[C@@]12CCCO2 | 16.5
COCCCNc1c(-c2ccc(C)cc2)c(=O)c1=O | 35.1
Cn1cc([C@@H]2CN(S(=O)(=O)c3cccnc3)C[C@H]2N)c2ccncc21 | -30.435
Cc1sc2nc(C(F)(F)F)nc(N3CCN(S(C)(=O)=O)CC3)c2c1C | 55
CC(=O)N1CC2(CCN(C(=O)c3ccc4c(c3)OCCO4)CC2)C1 | -38.1
CCc1nc(CN2CCCN(C(=O)Cc3cccs3)CC2)cs1 | 55.1
CCc1ncnc2c1CCN(Cc1ccccn1)CC2 | -9.48
Cc1cc(NC(=O)Cc2ccc3c(c2)OCO3)n(C)n1 | 13.2
CN(C)CCCC(=O)N1C[C@@H]2CC[C@H]1CN(Cc1ccccc1)C2 | 11.2
CCS(=O)(=O)N1CCC2(CCN(Cc3nccs3)CC2)CC1 | 26.5
CC(C)CN(CCc1ccccc1)Cc1nc2c(cnn2C)c(=O)[nH]1 | 29.2
CC1CCN(c2ccc(NC(=O)CCn3cccn3)cc2)CC1 | 11.3
Cn1cc(-c2nnn3c2COC(CNCc2ccccn2)C3)cn1 (stereo not drawn) | 46.3
CCc1ncncc1C(=O)N1CCN(Cc2ccco2)CC1 | 50.4
CCC(=O)NCC(CC)Oc1cccc(F)c1 (stereo not drawn) | 23
COCCOC1CCN(C(C(=O)O)c2c(Cl)cccc2OC)CC1 (stereo not drawn) | 50.3
CS(=O)(=O)CC1(CNc2cc(C#N)c3cc(Cl)ccc3n2)CC1 | 6.23
CCN1CCC(NC(=O)CN2CCCC2Cn2cc(C)cn2)CC1 (stereo not drawn) | 11.2
COc1ccsc1C(=O)N1CCCN(Cc2cscn2)CC1 | -51.5
CN(C)c1cc(CNC(=O)Nc2cccnc2N2CCCC2)ccn1 | -60.4
CN(Cc1cc(C(C)(C)C)n[nH]1)C(=O)c1cn2ccsc2n1 | -11.5

Compound | INHIBITION [%]
CC(C)CC(=O)N1CC[C@@H]2CN(Cc3cccnc3)S(=O)(=O)[C@@H]2CC1 | 42.1
Cc1nn(-c2ccccc2)cc1C(=O)N1CCCC(n2cccn2)C1 (stereo not drawn) | 66.4
C[C@]1(O)CN(Cc2ncccc2F)CC[C@@H]1Oc1ccccc1 | 24.4
NS(=O)(=O)CCN1CCN(c2cc(F)ccc2F)CC1 | -6.51
Cc1noc(C)c1CN1CCCC1c1nnc2ccccn12 (stereo not drawn) | 17.5
CN(Cc1ccco1)C[C@@H]1OC[C@H]2CN(Cc3nccs3)CC[C@H]21 | -46.8
O=C1N(CC2CC2)CCC12CCCN(c1ncc(F)cn1)C2 (stereo not drawn) | 42.4
CN(Cc1cccnc1)CC1CC12CCCC2 (stereo not drawn) | 60.9
O=C(CC1CCCC1)Nc1ccc(-n2cc(Br)cn2)nc1 | 24.8
N#Cc1cccnc1N1CCC(C2CCCCCN2C(N)=O)CC1 (stereo not drawn) | -5.567
CNC(=O)C1CCN(CC(=O)Nc2cc(C(C)C)no2)CC1 | 53
CCc1cc(N2CCN3CCCCC3C2)n2nccc2n1 (stereo not drawn) | 30.9
CN(C)CCN1CCc2c(nnn2C)C1COCc1ccccc1 (stereo not drawn) | -4.98
CN(C)Cc1ccnc(C2CCCN2Cc2ccncc2)n1 (stereo not drawn) | 40.4
COc1cc(CNc2cnn(CCN3CCOCC3)c2)cc(OC)c1 | 1.74
C1CCC(CNC2CCSCC2)(N2CCOCC2)CC1 | 51.1
CC1=Nc2c(c(=O)[nH]n2C(C)C)C(c2cccc(OC(F)F)c2)S1 (stereo not drawn) | -28.4
O=C(C1CCC1)N1CCC2(CC1)CNCCO2 | -12.4
CCN(CC)C(CNC(=O)c1cccnc1-n1cncn1)c1ccsc1 (stereo not drawn) | 21.1
CCN1CC(C(=O)NCc2noc(Cc3ccccc3)n2)CCC1=O (stereo not drawn) | 17.6
COc1cccc(Nc2nc(-c3ccncc3)nc3c2CNCC3)c1 | 51.7
CCc1nn(C)c2[nH]nc(NC(=O)c3ccccc3COC)c12 | 33.7

Compound | INHIBITION [%]
COc1ccc2c(c1)C1(CCN(Cc3nccs3)CC1)N(C)CC2 | 51.3
CC(C)NC(=O)N(C)C(c1cccc(F)c1)c1ccccn1 (stereo not drawn) | -132
CCN(C(=O)c1ccc(-n2ncc(C#N)c2N)cc1)C1CCCC1 | 25.1
O=C(O)CC1CN(Cc2ccccc2)CCO1 (stereo not drawn) | 22.1
CO[C@H]1CCN(c2nnc(C)s2)C[C@@H]1Cc1cccc(C)c1 | 24.9
c1ccc2oc(CN3CCCC(Cn4cncn4)C3)nc2c1 (stereo not drawn) | 16.34
COCC(=O)NCc1cc(=O)n2c(n1)CN(Cc1ccsc1)CCC2 | 41.5
Fc1cccc(O[C@@H]2C[C@H]3CN(Cc4ccncc4)CCN3C2)c1 | 90.7
CC(Cn1cccn1)NC(=O)N1CCN(Cc2cccnc2)CC1 (stereo not drawn) | 74.6
CCc1ncc(C(=O)NCCNc2ncnc3sccc23)s1 | 96
CS(=O)(=O)NCc1cnc2n1CCN(Cc1cccnc1)CC2 | 15.4
Cc1ccc(CNCCN2CCOCC2)o1 | 5.34
Cc1ncc(CN2CCC(c3nc4cc(Cl)ccc4o3)CC2)s1 | 83.3
OCCCN1CCc2[nH]nc(C(c3ccccc3)c3ccccc3)c2C1 | 18.7
CCCc1noc(CN2CCN(CCO)CC2)n1 | 9.015
CC(C)c1nn(C)c(N(C)C)c1CNCc1ccc2c(c1)OCCO2 | 19.6
O=C1NCC2(CCCN(C(=O)CCn3cnc4ccccc43)CC2)O1 (stereo not drawn) | 35.8
O=C1CC(c2ccncc2)C2(CCN(C(=O)c3ccc[nH]3)CC2)N1 (stereo not drawn) | 33.5
CCn1nc(C)c(S(=O)(=O)Nc2cccc(C(=O)O)c2C)c1C | 62.4
COCCN(Cc1ccoc1)S(=O)(=O)c1ccc(F)c(C)c1 | 0.348
